Bioassay records (PubChem)
Only some compounds are listed: those with a hit (about 15% of all), similar ones and a draw of the others.
Pf growth 48h – inhibits P. falciparum growth in the first generation, 48 h | P. falciparum luciferase growth in erythrocytes, 48 h | Potency, µM (series often up to 28.7 µM), inactives show top-dose activity change, negative = inhibition, most hits filed as inhibitors | actives 5.9% (n = 310,000); also: potency is read from the fitted curve at half-maximal effect; % is scaled to controls: 0 for no effect and ±100 for the full control effect
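Luminescence readout; reporter = integrated firefly luciferase in P. falciparum. RBC culture at 2% hematocrit, 0.1% parasitemia final, 37 C/5% CO2; decreased signal taken as growth inhibition.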
Pf growth 96h – P. falciparum growth inhibition at 96 hours | P. falciparum luciferase reporter growth, 96 h | Potency, µM (doses to about 28.7 µM), for inactives: at the top dose activity change, negative = inhibition, usual class: inhibitors | actives 6.9% (n = 320,000) | AID 504834; also: potency is read from the fitted curve at half-maximal effect; % is scaled to controls: 0 for no effect and ±100 for the full control effect
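Cell-based qHTS: luciferase-tagged P. falciparum in erythrocytes (2% hematocrit, 0.05% parasitemia final) incubated with compounds for 96 hours, 37 C, 5% CO2; luciferase detection reagent then added and luminescence measured.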
SARS PLpro yeast – inhibitors of SARS-CoV papain-like protease in yeast; S. cerevisiae expressing SARS-CoV PLpro, growth rescue; Potency, µM (series often up to 32.9 µM), for inactives: at the top dose activity, positive = growth rescue, most hits filed as activators; actives 0.19% (n = 330,000); calls by dose curve; also: potency is read from the fitted curve at half-maximal effect; 0% is about no effect; nearly all actives have a fitted effect of over 55% in size
Sm TGR block – blocks Schistosoma mansoni thioredoxin glutathione reductase; Q962Y6; purified TGR, DTNB reduction, TNB absorbance 405 nm; Potency, µM (doses to about 114 µM), without a hit: at the top dose activity change, negative = inhibition, most hits filed as inhibitors; actives 3% (n = 360,000); also: potency is read from the fitted curve at half-maximal effect; % is scaled to controls: 0 for no effect and ±100 for the full control effect; nearly all actives have a fitted effect of over 60% in size
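TGR 20 nM + NADPH 100 uM (dispensed conc.), cpd preinc 15 min RT; start with NADPH (500 uM addition) then DTNB (15 mM addition). Kinetic TNB absorbance, 405 nm filter. Four-parameter Hill fit across titration.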
HCV inh – inhibitors of hepatitis C virus infection; Huh7.5.1 HCVcc-Cre infection, luciferase reporter, 44 h; Potency, µM (top dose mostly 41.8 µM), for the others: at the highest dose activity change, negative = inhibition, most hits filed as inhibitors; actives 3.4% (n = 340,000); AID 651820; also: potency is read from the fitted curve at half-maximal effect; % is scaled to controls: 0 for no effect and ±100 for the full control effect
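Cells (1,000/well) were plated 4 h before compound, then infected with HCVcc-Cre virus (~0.5 moi). After 44 h further culture, infection was read as luciferase luminescence following a 15 min substrate incubation at room temperature.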
HCMV inh – human cytomegalovirus inhibition | HFF cells, HCMV-luciferase reporter, 72 h; active compounds read low | activity change, negative = inhibition, % at 57.5 µM | actives 4.5% (n = 410,000); in the data active = activity change below about -60%; inconclusive = no clear call, values can overlap the other calls; inactive = above about -39%; also: % is scaled to controls: 0 for no effect and ±100 for the full control effect
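Screen run at 2 compound doses on HFFs infected with reporter HCMV, MOI 1 PFU/cell. Luciferase activity from cell lysates at 72 h post infection gave inhibition relative to buffer-only and Salinomycin wells.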
* marks the source's active call; other numbers are inactive results; ? = inconclusive; · = no result shown. Unless noted, calls follow the shape of the dose curve; as a rule, active = well fitted curve in the direction sought with a large enough effect; inconclusive = small, poorly fitted or top-dose-only effect, or another doubt; inactive = no such curve, though single readings can be large; an effect the other way counts as inactive or inconclusive.

SMILES	Pf growth 48h	Pf growth 96h	SARS PLpro yeast	Sm TGR block	HCV inh	HCMV inh
Cc1cccc(OCCCn2ccnc2)c1	9.28µM*	0.0%	1.5%	2.2%	3.8%	-16.4
COCCNC(=O)c1cccc(OC2CCN(Cc3cccc(C(C)=O)c3)CC2)c1	-10.0%	0.0%	-1.6%	-16.1%	-25.7%	-21.8
CCOC(=O)C(CC)Sc1ncnc2nc[nH]c12 (stereo unspecified)	-23.7%	10.4µM*	10.8%	2.8%	12.2%	-18.8
O=C(Cc1cccc(NC(=O)C2CCCN(C(=O)C3CCC3)C2)c1)Nc1cccc(C(=O)N2CCCC2)c1 (stereo unspecified)	?	2.33µM*	-3.5%	7.2%	?	22.6
Cc1nc(C)c(-c2csc(Nc3ccc(N)cc3)n2)s1	18.7%	33.8%	-9.7%	-4.5%	?	-10.1
COc1cc(CN2C[C@@H](CO)O[C@@H](n3cnc4c(NC5CCC5)ncnc43)C2)cc(OC)c1OC	·	·	·	·	·	34.0
O=C(Nc1cccc(-c2nc3ccccc3o2)c1)C(F)(F)F	·	·	·	2.7%	·	-103.5*
CC1CC(C)CN(S(=O)(=O)c2ccc(NC(=O)CN3C(=O)NC(C)(c4ccccc4)C3=O)cc2)C1 (stereo unspecified)	?	29.7%	11.6%	4.7%	·	-10.8
O=C1C=C(c2ccccc2)C[C@H](c2cccs2)[C@H]1n1cnc([N+](=O)[O-])c1	13.1µM*	?	-3.1%	-13.1%	-29.4%	25.0
Cc1ccc2c(c1)[C@@H]1CN(C)CC[C@@H]1N2C(=O)Nc1cccc(C(F)(F)F)c1	·	0.828µM*	4.0%	1.5%	10µM*	-1.5
CCN1CCCC1CNC(=O)c1ccccc1Cl (stereo unspecified)	-12.1%	-15.1%	16.5%	-2.1%	9.1%	-31.0
CCOC(=O)C(C)Sc1ncnc2nc[nH]c12 (stereo unspecified)	-22.1%	?	11.4%	6.1%	9.1%	-17.1
Cc1ccc(CNC(=O)CNC(=S)N(Cc2ccccc2)Cc2cccnc2)cc1	-15.4%	?	3.1%	-22.0%	-15.7%	6.1
CCNC(=O)c1ccc(-n2nc(C)cc2-c2ccccc2)cc1	?	1.47µM*	-4.8%	-22.7%	-22.6%	24.7
O=C(NCc1cccc(F)c1)c1ccc2nc(N3CCCCC3)sc2c1	·	·	·	1.0%	·	65.9
O=C(NC1CCCC1)c1ccc(CS(=O)Cc2ccc(Cl)cc2)o1 (stereo unspecified)	-3.6%	?	6.7%	?	-0.1%	15.5
Cc1ccccc1Nc1n[nH]c(=S)s1	·	·	·	·	·	2.5
CC(=O)N1CCc2c(sc(NC(=O)CSc3ccc(F)cc3)c2-c2nc3ccccc3s2)C1	·	·	·	-6.4%	·	-96.2*
O=C(NCc1cccc(Cl)c1)O[C@H]1CC[C@@]23CCCN2C(=O)CCC[C@H]3[C@H]1Cc1ccccc1	·	·	·	·	·	-0.4
C/C(=N\NC(=S)Nc1cc(S(=O)(=O)N2CCOCC2)ccc1Cl)c1ccc(N2CCOCC2)cc1	1.65µM*	1.85µM*	-1.1%	26.2%	-22.4%	-18.0
CCOCCOC(=O)c1[nH]c2c(c1C)C(=O)CC(c1ccc(OC)c(OC)c1)C2 (stereo unspecified)	?	1.47µM*	1.1%	14.4%	?	?
COc1ccc(OC)c(C2CC(=O)c3c([nH]c(C(=O)OC4CCC(C)CC4)c3C)C2)c1 (stereo unspecified)	·	·	·	0.8%	·	-9.2
O=C(NNS(=O)(=O)c1ccccc1)C(O)(c1ccccc1)c1ccccc1	8.9%	-1.5%	-3.1%	8.8%	-10.3%	-27.0
Cc1ccc(-n2c(C)cc(/C=N/NC(=O)CC3(C)OCCO3)c2C)c(C)c1	9.28µM*	-22.8%	-11.0%	4.2%	-2.8%	-23.8
O=C(CSc1ncc2c(n1)-c1cc(Cl)ccc1N(Cc1ccccc1F)S2(=O)=O)Nc1cccc(C(F)(F)F)c1	·	·	·	5.9%	·	-12.4
SMILES	Pf growth 48h	Pf growth 96h	SARS PLpro yeast	Sm TGR block	HCV inh	HCMV inh
COc1cccc(CC(=O)N2CCCC(CO)(Cc3ccc(F)cc3F)C2)c1 (stereo unspecified)	-8.6%	8.28µM*	0.9%	3.1%	5.5%	12.2
Nc1ccccc1OCCOc1ccccc1N	·	46.6%	1.2%	-16.8%	2.4%	44.4
COc1ccc(C)cc1NC(=O)c1ccoc1C	2.3%	·	1.1%	0.0%	14.1µM*	-12.3
CNC(=O)NC(=O)CSc1nnc(-c2ccco2)n1Cc1ccccc1	13.0%	-0.6%	5.6%	-10.1%	3.3%	-14.2
COc1ccc2oc(C(=O)OCC(=O)NCc3ccc(OC)c(OC)c3)c(C)c2c1	1.3%	1.4%	2.4%	-2.2%	3.9%	-26.5
Cc1cc(C(=O)CC#N)c(C)n1-c1ccc(OC(F)F)cc1	?	13.1µM*	-2.5%	2.4%	?	-35.3
COc1ccc(NC(=O)CSc2nc3ccccc3n2CC(=O)N(C)C2CCCCC2)cc1	·	·	·	3.5%	·	29.0
Cc1c(-c2ccccc2)nc2ccccc2c1C(=O)Nc1ccncc1	1.65µM*	0.329µM*	-0.8%	-9.4%	?	-39.1
Cc1nc(N2CCN(c3ccccc3)CC2)nc2c1C(=O)CC(c1ccccc1)C2 (stereo unspecified)	13.1%	-10.1%	4.7%	2.3%	-26.4%	9.9
CCN1CCN(c2nnc(-c3ccc(F)cc3)c3ccccc23)CC1	4.7%	3.4%	0.9%	2.3%	2.82µM*	12.7
CNCCc1c(C)n[nH]c1C	0.2%	11.7µM*	-0.5%	-2.4%	7.9%	-5.9
Cc1ccc(NC(=O)N2CCN(c3ncccc3C(F)(F)F)CC2)cc1	8.28µM*	13.1µM*	-0.5%	4.6%	?	-2.0
Cc1ccc(S(=O)(=O)/N=C(\N)Nc2nc(C)c3cc(C)ccc3n2)cc1	?	?	-5.3%	9.4%	?	14.4
O=C(CN1CCN(c2ccccc2O)CC1)Nc1cc([N+](=O)[O-])ccc1Cl	9.28µM*	?	-1.9%	·	-10.7%	10.8
Cc1cnc(NC(=O)c2cc3ccccc3o2)s1	234.4%	472.2%	-0.4%	3.2%	-3.9%	70.9
O=C(NCC1CCCO1)c1ccc(COc2ccc(F)cc2)o1 (stereo unspecified)	37.0%	-18.3%	2.0%	35.5µM*	5.0%	20.8
O=C(OCc1ccccc1)c1ccc(NCc2cc(O)ccc2O)cc1	·	·	·	·	5.01µM*	-86.8*
O=C(NCc1ccccc1F)C1CCCN(S(=O)(=O)N2CCOCC2)C1 (stereo unspecified)	32.3%	-19.4%	20.2%	-28.9%	14.7%	14.1
COc1ccc(-n2c(C)cc(C(=O)CSc3nnc(-c4ccoc4C)n3C)c2C)cc1	9.28µM*	·	-4.6%	0.0%	?	?
